Reference: paper PMC4336329 (PLoS ONE, 2015)
Out of some 310,000 compounds screened, about 14,000 (4.5%) showed an effect of 50% or more. The effect is printed as a negative number. The full list was thinned out, with strong results kept by preference.

What follows are compounds tested against human ether-à-go-go-related gene (hERG) potassium channel (human, UniProt Q12809) (assay: primary screen, population patch clamp on CHO cells stably expressing hERG; higher = less effect of the substance).
Sequence of human ether-à-go-go-related gene (hERG) potassium channel (Q12809 whole entry, looked up): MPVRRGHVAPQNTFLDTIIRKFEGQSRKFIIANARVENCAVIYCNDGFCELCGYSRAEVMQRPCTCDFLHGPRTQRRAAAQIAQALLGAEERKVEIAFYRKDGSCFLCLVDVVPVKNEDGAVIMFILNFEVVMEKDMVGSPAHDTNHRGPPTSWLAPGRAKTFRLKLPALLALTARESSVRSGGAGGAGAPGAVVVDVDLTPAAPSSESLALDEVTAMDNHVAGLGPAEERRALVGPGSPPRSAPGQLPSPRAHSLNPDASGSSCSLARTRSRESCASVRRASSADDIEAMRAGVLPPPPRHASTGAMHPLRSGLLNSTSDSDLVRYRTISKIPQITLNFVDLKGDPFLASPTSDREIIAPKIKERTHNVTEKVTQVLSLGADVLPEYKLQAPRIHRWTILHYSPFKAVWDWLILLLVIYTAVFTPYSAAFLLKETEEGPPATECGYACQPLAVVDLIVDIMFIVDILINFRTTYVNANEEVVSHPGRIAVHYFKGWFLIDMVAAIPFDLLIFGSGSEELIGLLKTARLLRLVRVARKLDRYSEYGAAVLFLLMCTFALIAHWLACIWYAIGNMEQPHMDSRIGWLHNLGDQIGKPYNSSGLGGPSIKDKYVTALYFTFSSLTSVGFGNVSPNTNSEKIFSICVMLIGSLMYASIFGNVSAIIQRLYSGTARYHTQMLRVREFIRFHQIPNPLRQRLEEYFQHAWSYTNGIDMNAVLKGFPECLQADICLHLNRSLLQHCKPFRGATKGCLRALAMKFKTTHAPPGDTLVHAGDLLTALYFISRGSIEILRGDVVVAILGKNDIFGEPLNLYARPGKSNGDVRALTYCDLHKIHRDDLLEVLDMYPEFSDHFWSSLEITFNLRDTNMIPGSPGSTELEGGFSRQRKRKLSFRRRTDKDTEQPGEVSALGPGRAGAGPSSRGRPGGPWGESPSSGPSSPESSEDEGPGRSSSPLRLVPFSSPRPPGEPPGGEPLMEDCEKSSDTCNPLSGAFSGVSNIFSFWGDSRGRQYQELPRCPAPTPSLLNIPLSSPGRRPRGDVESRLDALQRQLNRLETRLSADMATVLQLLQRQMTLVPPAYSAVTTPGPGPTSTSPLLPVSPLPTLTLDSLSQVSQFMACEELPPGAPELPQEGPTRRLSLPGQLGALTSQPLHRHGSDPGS
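Note: peak tail current of the secondary pulse compared with the same well before compound.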

| SMILES | hERG current change (%, negative = inhibition) at 10uM |
| --- | --- |
| COc1ccc(CCN(C)C(=O)C2CC(=O)N(Cc3ccc(C)cc3)C2)cc1OC (centres unmarked) | 0.405% |
| Cc1ccc(N2CC(C(=O)NCc3ccccn3)CC2=O)cc1 (centres unmarked) | 5.36% |
| CN1CCN(S(=O)(=O)c2ccc(=O)[nH]c2)CC1 | 7.85% |
| CC(=O)N(CCS(=O)(=O)c1ccc(Cl)cc1)Cc1cccs1 | -0.348% |
| Fc1ccccc1CNc1ncnc2sccc12 | 11.9% |
| Cc1c(CC(=O)NCC(=O)NCC(=O)O)c(=O)oc2cc3c(cc12)CCC(C)(C)O3 | 12.5% |
| CC(C)c1ccc(NC(=S)NC2CCN(Cc3ccccc3)CC2)cc1 | -17.4% |
| O=C(c1ccco1)N1CCN(C(=O)C2CC(c3ccccc3F)=NO2)CC1 (centres unmarked) | -18.3% |
| CC(C)c1ccc(C(=O)NCCCN2CCN(CCCNC(=O)c3ccc(C(C)C)cc3)CC2)cc1 | -84.3% |
| CCCOC(=O)c1ccc(NC(=O)/C=C/c2cccs2)cc1 | 0.453% |
| COc1cc(CNCCNCC(C)O)ccc1OCc1ccc(Cl)nc1 (centres unmarked) | -8.7% |
| CC(=O)Nc1ccc(S(=O)(=O)Nc2nc3ccccc3nc2Nc2cccc(S(N)(=O)=O)c2)cc1 | 10.3% |
| Br.O=C(CN1CCCCC1)c1cccc(Br)c1 | 7.58% |
| COc1cccc(C(=O)OCn2nnc3ccccc3c2=O)c1 | 0.671% |
| Cc1cc(C)nc(/N=C(\N)Nc2ccc(-c3ccccc3)cc2)n1 | -81.6% |
| CCOCCn1c(SC(C)C(C)=O)nc2c1c(=O)[nH]c(=O)n2C (centres unmarked) | -42.8% |
| O=C(NCCCN1CCCCC1)C1CC(=O)N(CCc2ccccc2)C1 (centres unmarked) | 12.3% |
| O=C(N/C(=C\c1ccc(Br)cc1)C(=O)N1CCOCC1)c1ccccc1Cl | -2.31% |
| Nc1ccc2nc(SCC(=O)N3CCOCC3)sc2c1 | 17% |
| CC1CCCC(NS(=O)(=O)c2cc(Br)cnc2N)C1C (centres unmarked) | -8.36% |
| Cc1ccc(NC(=S)N(CCCN2CCN(C)CC2)Cc2cccs2)cc1C | -57% |
| CC(C)C[C@@H](CO)N1CCN(CC(C)C)CCC1=O | 4.64% |
| CC(=O)N1CCc2c(sc(NC(=O)C3COc4ccccc4O3)c2C(N)=O)C1 (centres unmarked) | -20% |

| SMILES | hERG current change (%, negative = inhibition) at 10uM |
| --- | --- |
| CC1(C)CC(=O)C2=C(C1)Oc1ncn(Cc3ccco3)c(=N)c1C2c1ccccc1 (centres unmarked) | -60.8% |
| O=C(NCc1cccc(F)c1)C1CCN(S(=O)(=O)Cc2ccccc2)CC1 | 7.89% |
| O=C(c1cc(=O)c2ccccc2o1)N1CCN(c2cccc(Cl)c2)CC1 | -56.4% |
| CCCc1cnc(N2CCN(C(=O)c3ccccc3)CC2)nc1 | -57.1% |
| Cc1c(NC(=O)C(C)N(c2ccccc2)S(C)(=O)=O)c(=O)n(-c2ccccc2)n1C (centres unmarked) | 18.7% |
| O=C(Nc1cccc2ncccc12)c1cccc(F)c1 | -11.1% |
| COc1ccc(OC)c(NC(=O)C2CCN(C(=O)C3CC(=O)N(c4ccc(C)cc4)C3)CC2)c1 (centres unmarked) | -37.7% |
| CC1CCN(CCc2nc3cc(NS(=O)(=O)c4ccccc4)ccc3n2C)CC1 | -65.5% |
| CCCCOC(=O)Nc1nc2ccc([N+](=O)[O-])cc2s1 | 15.1% |
| O=C(CN1C(=O)NC2(CCCCCC2)C1=O)NCCc1ccc(F)cc1 | -13% |
| Cc1ccc(Oc2nnc(-c3ccc(C)cc3)c3ccccc23)cc1 | 2.75% |
| COc1ccc(NC(=O)c2ccc3c(c2)OCCO3)cc1OC | 9.47% |
| COc1ccc2sc(N(CCCN(C)C)C(=O)c3ccc(S(=O)(=O)N4CCCc5ccccc54)cc3)nc2c1.Cl | -14.4% |
| CN1CCN(c2ccc(S(=O)(=O)N3CCCCC3)cc2NC(=O)COc2ccc(F)cc2)CC1 | -75.2% |
| COc1ccc(OC)c(-c2nc(C(=O)NC3CCN(Cc4ccccc4)CC3)cc3c2[nH]c2ccccc23)c1 | -43.5% |
| CN(C)/C=N/c1cnc(C(=O)c2ccc(Cl)cc2)n1C | 5.58% |
| Cc1ccc(NC(=O)CCC(=O)c2cccs2)cc1F | 2.31% |
| O=C(CNC(=S)N(CCCN1CCOCC1)Cc1cccs1)NCCN1CCOCC1 | 9.17% |
| COc1ccc2[nH]c3c(=O)n(CCCN4CCOCC4)cnc3c2c1 | -3.86% |
| CCC(=O)N1CCN(c2ccc(NC(=O)c3ccc4c(c3)OCO4)cc2)CC1 | -0.905% |
| CC(Oc1coc(CN2CCN(C(=O)c3ccco3)CC2)cc1=O)c1ccccc1 (centres unmarked) | 11.5% |
| COc1ccc(OCC(O)Cn2c(Br)nc3c2c(=O)[nH]c(=O)n3C)cc1 (centres unmarked) | -12.6% |
| CC[n+]1c(/C=C/c2ccc(N(C)C)cc2)ccc2ccccc21.[I-] | -72.9% |

| SMILES | hERG current change (%, negative = inhibition) at 10uM |
| --- | --- |
| CCCCCCCN1CCN=C1N(C)C | -67.7% |
| Cc1c(C(=O)NNC(=O)c2ccncc2)oc2ccc(Br)cc12 | -68.5% |
| Cc1cc2c(cc1S(=O)(=O)NCc1ccc(Cl)cc1)OCC(=O)N2 | -57.9% |
| CCOC(=O)C1CCCN(C(=O)c2ccc(CS(=O)(=O)c3ccc(C)cc3)o2)C1 (centres unmarked) | -20.4% |
| CCCCn1c(SCc2nc3ccccc3s2)nc2cc(S(N)(=O)=O)ccc21 | -37.5% |
| CN1CCN(CC(=O)Nc2ccc(S(=O)(=O)N(C)C)cc2)CC1.O=C(O)C(=O)O | 6.74% |
| CCc1ccc(N2CC(O)=C(c3nc4ccccc4c(=O)[nH]3)C2=N)cc1 | 2.98% |
| Cc1cccc(OCC(O)Cn2c(=N)n(CCN3CCCCC3)c3ccccc32)c1.Cl (centres unmarked) | -80.5% |
| O=C(NCCCN1CCN(c2ccc(F)cc2)CC1)Nc1ccc([N+](=O)[O-])cc1 | -73.9% |
| Cc1ccc(NC(=S)N/N=C2\CC(C)(C)Oc3ccc(O)cc32)cc1 | 12% |
| Nc1ccc(NC(=O)c2ccco2)c(Cl)c1 | 12.9% |
| Cc1ccccc1NC(=O)Nc1nc2ccc(S(C)(=O)=O)cc2s1 | -2.53% |
| CCOC(=O)/C=C/[C@H]1CCc2cccc(Cl)c2O1 | 9.23% |
| COc1cc(C(=O)NCCOc2ccc(F)cc2)c(Br)c(OC)c1OC | 3.42% |
| CC(C)CNC(=O)C(=O)NCC(c1ccc2c(c1)OCO2)N1CCOCC1 (centres unmarked) | 6.81% |
| NC(=O)CSc1nc2cc([N+](=O)[O-])ccc2n1-c1cccc(C(F)(F)F)c1 | -69.9% |
| CCc1ccc(OCC2c3cc(OC)c(OC)cc3CCN2C(C)=O)cc1 (centres unmarked) | -11.5% |
| Cc1[nH]c2ccccc2c1C(=O)C(C)OC(=O)c1ccccc1NCCO (centres unmarked) | 15% |
| CCOC(=O)CSc1nnc(-c2ccccc2)o1 | 7.66% |
| Cc1ccccc1-c1cc(C(=O)NCc2cccs2)n(CC2CC(c3cccnc3)=NO2)n1 (centres unmarked) | -26.2% |
| CC1CCc2nn(CC(=O)Nc3ccc(F)cc3F)cc2C1 (centres unmarked) | -2.61% |
| CCCN(CC(=O)Nc1ccccc1C)C(=O)Cc1n[nH]c(=O)c2ccccc12 | -10.2% |
| O=C(Nc1cccc([N+](=O)[O-])c1)Nc1ccc2c(c1)OCCO2 | -1.17% |

| SMILES | hERG current change (%, negative = inhibition) at 10uM |
| --- | --- |
| Cl.O=C1c2cccc3cccc(c23)C(=O)N1CC1CCN(CC(O)COc2ccc3ccccc3c2)CC1 (centres unmarked) | -46.1% |
| O=C(COc1ccccc1)NCCSCc1ccc(Cl)cc1 | -12.6% |
| CCCCNC(=S)Nc1ccc2nc(N3CCN(CC)CC3)cc(C)c2c1 | -44.6% |
| Cc1cccc(CSc2ccc(S(=O)(=O)N3CCCC3)cn2)c1 | 5.24% |
| COCCCN(C(=O)c1cc(C)oc1C)c1c(N)n(CC(C)C)c(=O)[nH]c1=O | 7.78% |
| COc1ccccc1NS(=O)(=O)c1cccc(NC(=O)c2ccc3ccccc3n2)c1 | 3.05% |
| O=C(NC(=S)N1CCN(c2ccc([N+](=O)[O-])cc2)CC1)c1ccccc1 | 0.58% |
| C=CCN(c1ccc(Br)cc1C(=O)OC)S(C)(=O)=O | 0.801% |
| N#Cc1nc(-c2cccs2)oc1NCc1ccco1 | -5.22% |
| Cl.O=C(CN1CCCC1)Nc1ccc2c(c1)CCC2 | -1.69% |
| O=C(NCCN1CCCC1)C1(S(=O)(=O)c2ccc(Cl)cc2)CC1 | 11.7% |
| Cc1ccc(C2CN(c3ccccc3)CC2C(=O)c2ccc(F)cc2)cc1 (centres unmarked) | -17% |
| Cc1cc(N2CCN(C)CC2)nc2ccc(NC(=O)CCC(=O)NCCC(C)C)cc12 | 13.8% |
| CC(Oc1ccc(F)cc1)C(=O)Nc1nc(-c2ccccn2)cs1 (centres unmarked) | -76.3% |
| Cc1cc2cc(C(c3nnnn3C3CCCC3)N(Cc3cccnc3)Cc3ccco3)c(=O)[nH]c2cc1C (centres unmarked) | -24.3% |
| Cn1nccc1C(=O)N/N=C/c1cccnc1 | -14.8% |
| CCCCCCN1C2=NCCN2c2ccccc21.Cl | -74% |
| O=S(=O)(c1ccc(Cl)cc1)c1nc(-c2ccco2)oc1N1CCOCC1 | -55.4% |
| Cc1c(NC(=O)C2Cc3ccccc3CN2C(=O)c2ccco2)c(=O)n(-c2ccccc2)n1C (centres unmarked) | -13.7% |
| O=C(Nc1ccncc1)c1cc(S(=O)(=O)N2CCOCC2)ccc1Cl | -46.6% |
